# Shown are actives, neighbours in structure and some others; about 2.3% of the full set was active somewhere.
# aSyn yeast inh = alpha-synuclein toxicity inhibition in yeast | Yeast expressing alpha-synuclein, growth rescue, BacTiter-Glo, 24 h | Potency, µM (doses to about 46.1 µM), without a hit: at the highest dose growth rescue (activation), actives largely listed as activators | hit rate 0.14% among 370,000; further: potency means the concentration at half of the fitted maximal effect; % of control where 0% means no effect; nearly all actives have a fitted effect of over 65% in size
#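 Screening used galactose-induced yeast with toxic alpha-synuclein levels, exposed to compound for 24 hr at 30 deg C. Cell growth, read with BacTiter-Glo luminescence, gave the measured signal.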
# Akt phos inh = blocks phosphorylation of Akt; Neuro2A IGF-stimulated pAkt S473 HTRF, 20 min; stronger effect = lower value; activity change, % for hits at 50 µM; hit rate 0.32% among 360,000; in the data active means activity change below about -80%; inconclusive means mostly about -51% to -80%; further: on the % scale 0 is the no-effect control and ±100 the full control effect
#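 Neuro2A cells (4,500/well, DMEM with 0.5% FBS) were treated with compound at a single 50 µM final concentration, stimulated with 6 nM IGF for 20 min at 37 °C, and lysed. Phospho-Akt Ser473 was read by HTRF as 665/615 ratio ×10^4.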
# FUS suppressor = rescues growth of FUS-expressing yeast; S. cerevisiae FUS-expressing, growth rescue, OD600, 24 h; hit rate 0.24% among 390,000; Potency, µM (titrated, usually from 76.6 µM), most hits filed as activators;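 further: potency means the concentration at half of the fitted maximal effect; plate controls were DMSO vehicle for no effect and reference control for full effect; nearly all actives have a fitted effect of over 55% in size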
#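 Yeast expressing FUS under galactose induction, OD 0.005 in 2% galactose medium; compounds in a dilution series, 24 h at 30C. Growth rescue by absorbance at 600 nm; CP55940 positive control, DMSO negative.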
# Abeta yeast res = restores growth of yeast expressing A-beta42 peptide | yeast expressing A-beta42, growth rescue, OD600, 48 h; response scale: 0% DMSO, 100% iron-clioquinol control | Potency, µM (top dose mostly 46.1 µM), most hits filed as activators | hit rate 0.063% among 410,000 | AID 1347071; further: potency means the concentration at half of the fitted maximal effect; nearly all actives have a fitted effect of over 55% in size
#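 Yeast A-beta toxicity model in growth medium with pinned compounds, 48 h at 30 C; growth read as absorbance at 600 nm. Normalized to FeCl3/clioquinol equimolar mix (positive) and DMSO (negative).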
# TDP43 rescue = rescues yeast growth from TDP-43 toxicity; TDP-43 expressing yeast growth rescue, BacTiter-Glo, 24 h; Potency, µM (series often up to 46.1 µM), for the others: at the highest dose growth rescue (activation), actives largely listed as activators; hit rate 1.8% among 410,000; AID 652104; further: potency means the concentration at half of the fitted maximal effect; % of control where 0% means no effect; nearly all actives have a fitted effect of over 50% in size
#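 Luminescence from BacTiter-Glo reports growth of TDP-43-expressing yeast after 24 hr at 30 deg C with compound. Cells were raffinose-pregrown to mid-log, then seeded in galactose medium at OD600=0.02.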
# Numbers without * were called inactive; i = inactive; ? = inconclusive; . = not tested or not shown; ! = not confirmed by another sample; [ ] = remark or other dose. Unless noted, the call rests on the fitted dose curve; in most records, active means well fitted curve in the direction sought with a large enough effect; inconclusive means small, poorly fitted or top-dose-only effect, or another doubt; inactive means no such curve, though single readings can be large; an effect the other way counts as inactive or inconclusive.
SMILES,aSyn yeast inh,Akt phos inh,FUS suppressor,Abeta yeast res,TDP43 rescue
COc1cc(S(=O)(=O)NCc2ccccc2)ccc1Br,2.9%,i,.,i,12.6µM*
S=C1SCN(Cc2cccnc2)CN1Cc1ccccc1,-9.9%,i,i,i,25.1µM*
COc1ccccc1CNc1ncnc2c1cnn2-c1ccc(C)cc1,.,.,i,i,35.5µM*
COc1ccc(-c2cn3nc(N4CCC(C(=O)Nc5cccc(Cl)c5)CC4)sc3n2)cc1,.,.,i,i,0.0%[9.22 µM]
Cc1ccc(NC(=O)COC(=O)C2CCC(=O)N2)c(S(=O)(=O)N2CCOCC2)c1 (centres undefined),1.2%,-114.2%*,i,i,-7.1%
O=C(O)C1CSC2(c3ccc(Br)cc3)CCC(=O)N12 (centres undefined),6.0%,i,i,i,0.0%
O=C1/C(=C/c2ccccc2)SC(=S)N1C1CCS(=O)(=O)C1 (centres undefined),0.9%,i,i,i,14.7%
COc1cc(OC)cc(-c2nc3ccccc3c(=O)o2)c1,-10.7%,-99.3%*,i,i,0.1%
Cc1ccc(-c2nonc2NC(=O)c2ccco2)cc1,-11.6%,i,i,.,25.1µM*
Cc1ccc(S(=O)(=O)N2CCN(c3nc(-c4ccc(CN5CCNCC5)s4)nc4ccccc34)CC2)cc1,-1.5%,.,.,.,.
CCOC(=O)c1ccc(NC(=O)Cn2nc(C)c3nn(-c4ccc(Cl)cc4)c(C)c3c2=O)cc1,.,.,i,i,-5.9%
CCOC(=O)c1c(NC(=O)C(C)Sc2cn(CCNC(=O)c3c(F)cccc3F)c3ccccc23)sc2c1CCC2 (centres undefined),.,.,?,i,9.0%
CN(C)C(=O)c1ccc(NC(=O)Cn2nc(-c3ccccc3)c3ccccc3c2=O)cc1,.,.,i,i,9.1%
Cc1ccc(C(=O)/C=C/c2ccc(-c3ccc(C)cc3)o2)cc1,22.8%,i,14.1µM*,i,-25.2%
Cc1cccc(N2CCN(S(=O)(=O)c3c(C(=O)N4CCC(C)CC4)c(C)n(C)c3C)CC2)c1C,.,.,?,i,11.2%
Cc1cc(C)nc(Nc2ccc(F)cc2)n1,-0.3%,i,i,i,25.1µM*
CC(C)=CCC/C(C)=C/CNCC(=O)N1c2ccccc2[C@]2(c3ccccc3)C[C@@H]3C(=O)N(C/C=C(\C)CCC=C(C)C)CC(=O)N3[C@H]12,.,.,12.6µM*,.,.
O=C(O)c1cccnc1SCc1cccc(Cl)c1,8.8%,i,i,i,35.5µM*!
CC(C)(C)NC(=O)CSc1nncn1NCc1cccc2ccccc12,-0.6%,-113.2%*,i,i,1.1%
Cc1cccc(NC(=O)c2oc3ccc(S(=O)(=O)N(C)C4CCCCC4)cc3c2C)c1C,.,.,i,i,15.0%
CC(C)Cc1ccc(C(=O)NCc2ccc3c(c2)OCO3)o1,-2.9%,i,i,i,14.1µM*
COc1ccc(C2c3[nH]c4ccccc4c3C[C@H]3C(=O)N(c4ccccc4C(=O)N4CCC(C(=O)O)CC4)C(=O)N23)cc1 (some centres undefined),0.3%,i,22.4µM*,i,6.9%
Cc1c(Cl)cccc1NC(=O)C(C)N(c1ccccc1)S(C)(=O)=O (centres undefined),.,.,i,i,22.5%
Fc1ccc(Cn2c(-c3cccc(Br)c3)nc3ccccc32)cc1,.,.,i,i,22.4µM*
CC(C)c1ccc(Nc2nc(NCc3ccco3)nc(N3CCOCC3)n2)cc1,-19.5%,i,i,i,15.8µM*
SMILES,aSyn yeast inh,Akt phos inh,FUS suppressor,Abeta yeast res,TDP43 rescue
Cc1ccccc1CN1c2ccccc2S(=O)(=O)c2ccccc21,.,.,i,i,2.5%
C=C1CC2(CC(c3ccccc3)OC(c3ccccc3)C2)OC1=O (centres undefined),6.3%,i,.,i,10µM*
COc1ccc(C2=Nc3ccccc3N(C(=O)c3ccc4c(c3)OCO4)C2C(=O)NCc2ccccc2)cc1 (centres undefined),7.1%,i,?,i,?
Cc1cccc(OCCSc2nc3ccc(NC(=O)c4cccs4)cc3s2)c1,.,.,i,i,2.4%
CCC(C)NC(=O)c1ccc2nc(-c3ccco3)c(-c3ccco3)nc2c1 (centres undefined),2.5%,.,.,.,.
COC(=O)c1ccc(OC(=O)c2cccnc2)cc1,9.5%,i,i,i,-18.4%
CC[C@H](C)[C@@H]1NC(=O)[C@H]([C@@H](C)CC)NC(=O)[C@@H](CC(C)C)NC(=O)[C@H](Cc2ccccc2)NC(=O)[C@H](Cc2ccccc2)NC(=O)[C@@H]2CCCN2C(=O)[C@@H]2CCCN2C(=O)[C@H](C(C)C)NC(=O)[C@H](CC(C)C)NC1=O,0.4%,i,17.8µM*,i,18.7%
O=C(O)c1ccc(CSc2nnc(-c3ccc(Cl)cc3)o2)cc1,-0.8%,i,i,i,16.9%
CC1(C(=O)Nc2cccc3c2CCCC3)CCN1C(=O)c1cccc(F)c1 (centres undefined),9.0%,i,i,i,28.2µM*
CCOCCCNC(=O)N1CCN(S(=O)(=O)c2ccc3c(ccn3C)c2)CC1,-6.2%,.,i,i,-13.8%
CCn1cc(S(=O)(=O)c2cc(C)cc(C)c2)c(=O)c2cc(F)c(N3CCN(c4ccccc4)CC3)cc21,.,.,i,i,0.0%
C/C(=N\NC(=S)NCC(C)(C)C)c1cc(F)cc(F)c1O,8.5%,i,i,?,12.6µM*
COc1cccc(N2CCN(C(=O)c3cc4c(OC)c(OC)c(OC)cc4[nH]3)CC2)c1,-8.8%,i,i,i,19.9%
O=C(COC(=O)CCCN1C(=O)c2ccccc2C1=O)Nc1cc(Cl)cc(Cl)c1,14.1%,i,i,i,15.2%
CCn1c(NCc2ccc3c(c2)OCO3)nc2ccccc21,-5.1%,-105.9%*,i,i,-7.7%
COc1ccc(-c2cn3c(n2)sc2cc(C(=O)NC4CCCc5ccccc54)ccc23)cc1 (centres undefined),.,.,i,i,16.6%
CC[C@@]12C(=O)N(c3cccc(F)c3)C(=O)N1[C@H](c1cccc(C)c1)[C@@H]1C(=O)N(Cc3ccccc3)C(=O)[C@@H]12,1.7%,i,31.6µM*,i,-1.2%
COC(=O)c1ccc2nc(-c3ccco3)c(Cc3cccc(F)c3)n2c1,?,i,i,i,14.1µM*
CC(C)NC(=O)Cc1csc2nc(-c3ccccc3)cn12,.,.,i,i,18.7%
Cc1ccc(S(=O)(=O)N(CC(O)Cn2c3ccccc3c3ccccc32)c2cccc(C(=O)N(C)C)c2)cc1 (centres undefined),-1.3%,.,?,i,15.5%
CCC(C(=O)Nc1ccc2c(c1)OCCO2)n1nnc2ccccc2c1=O (centres undefined),2.1%,i,i,i,?
COC(=O)c1sccc1NC(=O)Nc1ccccc1C,-7.1%,i,i,i,11.2µM*
Cc1cnc(C(=O)Nc2ccc(C)c(S(=O)(=O)N3CCCCC3)c2)cn1,0.0%,i,.,i,15.0%
O=S(=O)(Nc1ccc2c3c(cccc13)CC2)c1ccc(F)cc1,?,i,i,i,?
CCCN(CCC)C(=O)c1ccc2c(c1)OCO2,2.3%,i,i,i,-1.4%
Cc1cc(O)c2c(C)c(CC(=O)N3CCN(C(=O)C4COc5ccccc5O4)CC3)c(=O)oc2c1 (centres undefined),0.5%,i,28.2µM*,i,4.0%
CC(=O)c1ccc([N+](C)(C)C)cc1,-3.5%,.,.,.,.
O=C(NCCc1ccc(F)cc1)NC12CC3CC(CC(C3)C1)C2,-12.6%,i,i,i,4.4%
COc1cc(NC(=O)c2cc(C)on2)cc(C(=O)Nc2cccc(C(F)(F)F)c2)c1,1.2%,i,i,i,12.6µM*
CC(C)(C)OC(=O)NCCCC[C@H](NC(=O)c1nc[nH]c1C(=O)NC(c1ccccc1)c1ccccc1)C(=O)OC(C)(C)C,7.8%,i,15.8µM*,i,-8.1%
